This is an account of results in PubChem BioAssay (NCATS).

Unmarked numbers belong to inactive results. Results filed as inconclusive are left out. The source made the active and inactive calls. Unless noted, the call rests on the fitted dose curve; in most records, active means well fitted curve in the direction sought with a large enough effect; inconclusive means small, poorly fitted or top-dose-only effect, or another doubt; inactive means no such curve, though single readings can be large; an effect the other way counts as inactive or inconclusive.

A short description of test [1]: qHTS to identify inhibitors of the type 1 interferon - major histocompatibility complex class I in skeletal muscle: primary screen against the NCATS LOPAC collection (AID 1347405).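 Further: lytic HiBiT luminescence reporting HLA-B protein level; on the % scale 0 is the no-effect control and ±100 the full control effect.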 The gist of the method:
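Immortalized human C25cl48 myoblasts with HiBiT knocked into endogenous HLA-B*08:01 were stimulated with 4.0 ng/ml IFN-beta and given compounds in a 7-point, 1:4.3 titration from 46 uM final; after 24 hrs, lytic HiBiT luminescence was read.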

Test [2] is described as follows: qHTS for inhibitors of adenylyl cyclases using a fission yeast platform: a pilot screen against the NCATS LOPAC library (AID 1347410).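 Further: plate controls were DMSO vehicle for no effect and DPI positive control for full effect.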 The method in brief:
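Read-out: fbp1-GFP fluorescence by laser scanning cytometry (488 nm laser), a gain of signal when AC/cAMP-PKA signalling is inhibited. Strain CHP2027 expressing AC9, GNAS and PDE4D2; compounds at up to 57 µM; 18 h, 30C.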

For test [3], the target named is Protein phosphatase 1D (Homo sapiens) (UniProt O15297). Nature of the test: RapidFire Mass Spectrometry qHTS Assay for Modulators of WT P53-Induced Phosphatase 1 (WIP1) (AID 1347424).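 Further: amount of dephosphorylated VEPPL-S-QETFS peptide product formed by WIP1; series mostly up to about 63 µM; plate controls were DMSO wells for no effect and GSK830371 inhibitor control at 10 µM for full effect.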 The method in brief:
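WIP1 (10 nM final) was preincubated 1 h at room temperature with compounds in Tris-HCl pH 7.5, 30 mM MgCl2, TCEP, EGTA, BSA; 2 uM VEPPL-pS-QETFS phosphopeptide was added for 5 min, quenched with formic acid, and dephosphorylated product quantified by RapidFire MS.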

Test [4] has the same target. Nature of the test: Rhodamine-PBP qHTS Assay for Modulators of WT P53-Induced Phosphatase 1 (WIP1) (AID 1347425). Further: % of control where 0% means no effect. The gist of the method: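 WIP1 (5 nM final) was preincubated with compound for 1 hour at room temperature. It then dephosphorylated 10 uM VEPPL-pS-QETFS peptide in Tris-HCl pH 7.5 with 30 mM MgCl2. Released Pi was detected by 10 uM Rh-PBP fluorescence (ex 525/em 598 nm) read at 1-min intervals for 11 min, as delta f1 - f0.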

The target in test [5] is Single-stranded DNA cytosine deaminase (Homo sapiens) (UniProt Q9GZX7). Nature of the test: Validation qHTS assay for inhibitors of Activation Induced Cytidine Deaminase (AID): AID signal (AID 1347429). Further: on the % scale 0 is the no-effect control and ±100 the full control effect. The gist of the method: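 AID and UDG were combined and compounds added at final up to 114 uM, then DJC20/DJC23 FRET substrate was added for 4 hr at room temperature. NaOH was then added for 30 min before fluorescence was read at 540/590 nm.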

The nature of test [6]: Primary qHTS for inhibitors of La Crosse Virus (LACV) - induced cell death in SH-SY5Y cells (AID 1508616).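 Further: top concentration of the series differs between compounds; 0% = infected DMSO wells and 100% = uninfected DMSO wells; higher means more rescue of cells from virus-induced death.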 The gist of the method: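 Luminescent ATP readout (ATPLite 1step, 5 min room temperature) measured rescue from LACV-induced death after 6 days of infection at 0.01 MOI; normalized to infected DMSO wells and uninfected DMSO wells.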
In test [7] the target is Calcium and integrin-binding protein 1 (Homo sapiens) (UniProt Q99828). Description: Validation qHTS for Identification of Calcium Integrin Binding protein 1 (CIB1) Competitor (AID 1508618). Further: on the % scale 0 is the no-effect control and ±100 the full control effect. The gist of the method:
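Fluorescence polarization with 1 uM CIB1-GST and 100 nM FITC-alphaIIb peptide in HEPES pH 7.4, NaCl, 5 mM CaCl2, Tween20. Compounds at up to 114 uM final, preincubated with protein 15 min; read after 15 min more at RT.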

Test [8] shares this target. Description: Primary qHTS for Identification of Calcium Integrin Binding Protein 1 (CIB1) Competitor (AID 1508620).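 Further: GST tagged CIB1 binding a fluorescein labelled alphaIIb integrin peptide tracer; top concentration of the series differs between compounds; on the % scale 0 is the no-effect control and ±100 the full control effect.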 The gist of the method:
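Fluorescence polarization competition: CIB1-GST (1 uM final) preincubated with compound 15 min at room temperature, then FITC-labeled alphaIIb peptide (100 nM final) added for another 15 min. Polarization read at Ex 480/Em 540.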

Test [9] in a line: Primary qHTS for small molecule stabilizers of the endoplasmic reticulum resident proteome: Secreted ER Calcium Modulated Protein (SERCaMP) assay (AID 1508630). Further: on the % scale 0 is the no-effect control and ±100 the full control effect. The method in brief: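 GLuc-SERCaMP-expressing SH-SY5Y cells, pretreated 16 h with compound, are challenged with thapsigargin to empty ER calcium stores; after 4 h, coelenterazine is added directly to the medium and luminescence is imaged.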

The target in test [10] is Cytochrome P450 2D6 (Homo sapiens) (UniProt P10635). Description: Cytochrome P450 family 2 subfamily D member 6 (CYP2D6) small molecule antagonists: luciferase biochemical (cell-free) qHTS assay (AID 1645840; active means well fitted curve in the direction sought with a large enough effect in the repeat runs; an effect the other way counts as inactive or inconclusive; further: nearly all actives have a fitted effect of over 55% in size; further: potency means the concentration at half of the fitted maximal effect). The method in brief:
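P450-Glo luminescent screen: recombinant CYP2D6 enzyme–proluciferin substrate mix preincubated with compound 10 min at room temperature, then NADPH regeneration added for 1 h at room temperature. Detection reagent added for 20 min; luciferin light read as relative luminescence units.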

For test [11], the target named is Cytochrome P450 2C9 (Homo sapiens) (UniProt P11712). Description: Cytochrome P450 family 2 subfamily C member 9 (CYP2C9) small molecule antagonists: luciferase biochemical (cell-free) qHTS assay (AID 1645842; active means well fitted curve in the direction sought with a large enough effect in the repeat runs; an effect the other way counts as inactive or inconclusive; further: nearly all actives have a fitted effect of over 55% in size; further: potency means the concentration at half of the fitted maximal effect). The method in brief: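 Luminescence, after 20 min with luciferin detection reagent, reflected CYP2C9 turnover during a 1 h NADPH-driven reaction at 37C. Enzyme-substrate mix contained 0.4% bovine serum albumin and was preincubated with compound 10 min at room temperature.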

The next test has as its target Papain (Carica papaya) (UniProt P00784). Description: Primary qHTS assay for inhibitors of the protease papain (AID 1645873).
The nature of test [12]: Primary qHTS for inhibitors of nuclear receptor binding SET domain protein 2 (NSD2) in an isogenic RCH-ACV NSD2 p.E1099K mutant (9B) (AID 1645876). Further: nearly all actives have a fitted effect of over 70% in size. Further: potency means the concentration at half of the fitted maximal effect.
The nature of test [13]: Validation qHTS assay for inhibitors of Activation Induced Cytidine Deaminase (AID): UDG Counterscreen signal (AID 1347427). Further: 0% is about no effect. The gist of the method:
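Counterscreen read of UDG activity (2 U/mL, 4/3x) in the FRET deamination format with AID (1 uM, 4/3x), DJC20/DJC23 substrates (250 nM, 4x), 4 h at room temperature. NaOH stop, fluorescence at 560 ex/665 em.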

Test [14] in a line: Cell Viability qHTS for small molecule stabilizers of the endoplasmic reticulum resident proteome (AID 1508629). Conditions: cell viability counter-screen, 100 nM thapsigargin for final 4 h.
Test [15] can be described thus: A High-Content qHTS Against Drug Library for the Identification of Small Molecules that Inhibit DYT1 Early Onset Primary Dystonia-Associated Cell Pathology (AID 1645839; calls by dose curve; further: series mostly up to about 46 µM). The gist of the method: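 Readout: %pathology, the punctate EGFP-TorsinA distribution from imaging, as the primary channel and cell count as the toxicity counterscreen. HEK293 Flp-In cells expressing delE TorsinA were induced with tetracycline and treated with compound for 48 h.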

The target of test [16] is Cytochrome P450 3A4 (Homo sapiens) (UniProt P08684). Description: Cytochrome P450 family 3 subfamily A member 4 (CYP3A4) small molecule antagonists: luciferase qHTS assay (AID 1645841; active means well fitted curve in the direction sought with a large enough effect in the repeat runs; an effect the other way counts as inactive or inconclusive; further: nearly all actives have a fitted effect of over 45% in size). The gist of the method:
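P450-Glo CYP3A4 enzyme with proluciferin substrate was preincubated with DMSO-dissolved compounds for 10 min at room temperature. NADPH regeneration solution started a 1 h reaction. Detection reagent stopped it, and luminescence was read after 20 min.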

Chain of Single-stranded DNA cytosine deaminase (Homo sapiens) (Q9GZX7 whole entry, looked up): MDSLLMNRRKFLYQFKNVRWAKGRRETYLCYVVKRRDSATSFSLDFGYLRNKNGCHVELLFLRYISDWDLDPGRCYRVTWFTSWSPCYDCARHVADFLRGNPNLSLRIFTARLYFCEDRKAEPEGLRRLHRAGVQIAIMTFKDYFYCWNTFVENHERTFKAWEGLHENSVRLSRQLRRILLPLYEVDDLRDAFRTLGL
Chain of Calcium and integrin-binding protein 1 (Homo sapiens) (Q99828 whole entry, looked up): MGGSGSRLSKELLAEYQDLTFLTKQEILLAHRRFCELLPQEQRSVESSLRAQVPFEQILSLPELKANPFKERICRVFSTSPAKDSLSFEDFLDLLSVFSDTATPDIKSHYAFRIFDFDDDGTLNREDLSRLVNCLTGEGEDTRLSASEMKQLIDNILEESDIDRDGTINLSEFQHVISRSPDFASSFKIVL
Chain of Papain (Carica papaya) (P00784 whole entry, looked up, the tested form may be a part): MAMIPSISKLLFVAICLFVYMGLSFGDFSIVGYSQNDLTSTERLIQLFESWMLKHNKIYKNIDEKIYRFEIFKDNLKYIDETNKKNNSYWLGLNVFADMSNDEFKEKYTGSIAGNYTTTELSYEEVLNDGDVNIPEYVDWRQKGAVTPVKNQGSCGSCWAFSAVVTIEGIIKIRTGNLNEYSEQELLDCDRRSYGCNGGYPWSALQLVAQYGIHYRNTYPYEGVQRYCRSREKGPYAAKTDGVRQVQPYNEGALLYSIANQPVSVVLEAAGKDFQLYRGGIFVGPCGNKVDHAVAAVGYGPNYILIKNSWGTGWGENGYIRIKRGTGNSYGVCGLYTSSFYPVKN
Chain of Cytochrome P450 2C9 (Homo sapiens) (P11712 whole entry, looked up): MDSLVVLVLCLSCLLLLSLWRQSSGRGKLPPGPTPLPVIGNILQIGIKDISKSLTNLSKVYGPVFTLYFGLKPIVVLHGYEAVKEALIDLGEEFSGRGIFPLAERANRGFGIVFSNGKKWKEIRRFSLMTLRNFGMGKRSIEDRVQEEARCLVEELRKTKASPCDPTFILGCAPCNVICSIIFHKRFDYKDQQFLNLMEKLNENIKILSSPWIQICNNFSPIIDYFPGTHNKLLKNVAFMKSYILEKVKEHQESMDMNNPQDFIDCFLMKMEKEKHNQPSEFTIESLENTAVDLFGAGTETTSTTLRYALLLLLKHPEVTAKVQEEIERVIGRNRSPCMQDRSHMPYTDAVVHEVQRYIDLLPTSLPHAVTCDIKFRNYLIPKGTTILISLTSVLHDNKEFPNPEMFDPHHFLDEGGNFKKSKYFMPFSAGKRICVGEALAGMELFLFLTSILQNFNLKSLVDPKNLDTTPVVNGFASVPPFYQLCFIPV
Chain of Cytochrome P450 2D6 (Homo sapiens) (P10635 whole entry, looked up): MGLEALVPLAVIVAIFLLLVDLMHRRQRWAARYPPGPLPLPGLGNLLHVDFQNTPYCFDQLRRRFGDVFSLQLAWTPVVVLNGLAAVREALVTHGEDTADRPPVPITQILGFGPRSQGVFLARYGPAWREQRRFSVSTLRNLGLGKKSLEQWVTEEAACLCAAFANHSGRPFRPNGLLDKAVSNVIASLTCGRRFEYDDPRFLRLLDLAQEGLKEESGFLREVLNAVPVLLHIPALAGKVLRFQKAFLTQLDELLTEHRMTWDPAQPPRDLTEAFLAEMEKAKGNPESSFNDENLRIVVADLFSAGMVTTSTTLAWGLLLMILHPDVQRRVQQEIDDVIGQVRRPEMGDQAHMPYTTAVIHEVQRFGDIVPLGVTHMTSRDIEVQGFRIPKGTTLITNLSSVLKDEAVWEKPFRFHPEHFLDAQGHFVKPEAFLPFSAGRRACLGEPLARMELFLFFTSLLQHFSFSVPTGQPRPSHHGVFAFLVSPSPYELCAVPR
Chain of Protein phosphatase 1D (Homo sapiens) (O15297 whole entry, looked up): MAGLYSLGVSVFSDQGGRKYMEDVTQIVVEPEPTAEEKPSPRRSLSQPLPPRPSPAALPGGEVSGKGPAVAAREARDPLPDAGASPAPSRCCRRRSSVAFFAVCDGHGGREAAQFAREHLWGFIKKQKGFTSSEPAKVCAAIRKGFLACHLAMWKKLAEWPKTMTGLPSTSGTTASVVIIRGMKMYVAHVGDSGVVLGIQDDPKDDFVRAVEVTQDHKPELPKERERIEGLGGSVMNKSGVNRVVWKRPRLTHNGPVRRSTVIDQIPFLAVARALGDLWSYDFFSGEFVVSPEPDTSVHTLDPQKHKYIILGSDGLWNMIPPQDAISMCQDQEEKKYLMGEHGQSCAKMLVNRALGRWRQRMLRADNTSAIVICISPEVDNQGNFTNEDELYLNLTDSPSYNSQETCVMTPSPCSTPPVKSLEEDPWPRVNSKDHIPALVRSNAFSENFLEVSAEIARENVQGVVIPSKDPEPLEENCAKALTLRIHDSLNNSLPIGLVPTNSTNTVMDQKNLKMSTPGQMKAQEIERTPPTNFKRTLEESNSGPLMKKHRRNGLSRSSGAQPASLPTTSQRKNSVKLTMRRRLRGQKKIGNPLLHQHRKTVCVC
Chain of Cytochrome P450 3A4 (Homo sapiens) (P08684 whole entry, looked up): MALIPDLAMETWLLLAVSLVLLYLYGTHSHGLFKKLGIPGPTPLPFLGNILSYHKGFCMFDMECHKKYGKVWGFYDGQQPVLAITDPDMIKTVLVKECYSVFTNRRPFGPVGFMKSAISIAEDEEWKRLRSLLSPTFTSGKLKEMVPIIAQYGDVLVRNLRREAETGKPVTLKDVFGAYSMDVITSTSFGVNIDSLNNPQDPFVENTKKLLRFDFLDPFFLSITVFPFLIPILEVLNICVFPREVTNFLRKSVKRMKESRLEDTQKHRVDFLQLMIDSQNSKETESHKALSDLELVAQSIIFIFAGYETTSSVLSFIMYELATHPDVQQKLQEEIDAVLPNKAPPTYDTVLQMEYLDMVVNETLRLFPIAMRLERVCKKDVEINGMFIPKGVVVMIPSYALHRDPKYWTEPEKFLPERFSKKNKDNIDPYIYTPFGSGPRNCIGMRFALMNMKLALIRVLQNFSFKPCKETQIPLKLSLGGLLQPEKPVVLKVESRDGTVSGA

With `CCO/C([O-])=N/c1c[n+](N2CCOCC2)no1`, the Potency result in test [1], in test [3], in [5], in test [6], in test [8] and in [9] was “inactive” in each case. The Potency result (in test [10]; in test [11]; with Papain (Carica papaya); in test [12]) was “inactive” throughout. Further, the call in [2], in [4] and in test [7] was inactive.
Regarding `COC(=O)C1=C(C)NC(C)=C(C(=O)OCCN(C)Cc2ccccc2)C1c1cccc([N+](=O)[O-])c1` (configuration not stated), the result in test [2] and in [13] was inactive. For the same compound, the Potency result (in test [5]; in [6]; in test [8]; in the test with Papain (Carica papaya)) was “inactive” throughout.
As for `CCn1nc(C(=O)O)c(=O)c2cc3c(cc21)OCO3`, the Potency result (in test [1]; in test [5]; in test [6]; in test [8]; with Papain (Carica papaya); in [12]) was “inactive” each time. Moreover, the call in test [2], in test [4], in test [13] and in test [7] was inactive.
As for `COc1cc(C(=O)OCCCN2CCCN(CCCOC(=O)c3cc(OC)c(OC)c(OC)c3)CC2)cc(OC)c1OC`, the result in test [2], in test [13] and in [7] was inactive. The Potency result (in test [3]; in test [5]; in test [6]; in [8]; with Papain (Carica papaya)) was “inactive” each time. For the same compound, in [14], the max response was -32.9%.
For `COCCOC(=O)C1=C(C)NC(C)=C(C(=O)OC(C)C)C1c1cccc([N+](=O)[O-])c1` (configuration not stated), the compound was classed as inactive in test [2], in test [4], in test [13] and in [7]. Besides, the Potency entry (in test [3]; in test [5]; in [6]; in test [8]; in test [9]; with Papain (Carica papaya)) was “inactive” in each case. In addition, the Potency entry in test [12] is “inactive”.
For `COC(=O)C1=C(C)NC(C)=C(C(=O)OC(C)(C)CN(C)CCC(c2ccccc2)c2ccccc2)C1c1cccc([N+](=O)[O-])c1` (configuration not stated), the compound was classed as inactive in [2], in [4] and in test [7]. In addition, the Potency result (in [3]; in test [5]; in test [6]; in [8]; with Papain (Carica papaya)) was “inactive” each time. The Potency in [10] was 2750 nM (active); in test [11], 1.95 µM (active).
For the compound `CC(C)(Oc1ccc(CCNC(=O)c2ccc(Cl)cc2)cc1)C(=O)O`, the call in [2], in test [4], in [13] and in [7] was inactive. Further, the Potency entry in [5], in test [6], in test [8], in test [9], in [15] and in test [10] was “inactive” in each case. Moreover, the Potency entry (in the test with Papain (Carica papaya); in test [12]) was “inactive” throughout.
`CCOC(=O)C1=C(C)NC(C)=C(C(=O)OC)C1c1cccc(Cl)c1Cl` (configuration not stated): in test [2], the call was inactive. The Potency entry in [3], in [6], in test [8] and in test [9] was “inactive” throughout.
As for `Cc1ccc(/C(=C\CN2CCCC2)c2ccccn2)cc1`, the Potency entry in test [3], in test [5], in [6], in test [8], in [15] and in test [11] was “inactive” throughout. Further, the Potency result (with Papain (Carica papaya); in test [12]) was “inactive” in each case. Also, the compound was called inactive in test [4] and in test [7].
On to `O=C1NCN(c2ccccc2)C12CCN(CCCC(c1ccc(F)cc1)c1ccc(F)cc1)CC2`, for which the call in test [2], in test [4], in [13] and in test [16] was inactive. Also, the Potency entry (in [3]; in test [5]; in [6]; in test [9]; with Papain (Carica papaya)) was “inactive” throughout. The Potency is 436 nM (active) in test [10] and 4.22 µM (active) in [12].
As to `O=C(O)CCCCCCCC(=O)O`, the Potency entry in [1], in test [3], in test [5], in [6], in [8] and in test [9] was “inactive” each time. Also, the Potency entry (in test [10]; in test [11]; in the test with Papain (Carica papaya); in [12]) was “inactive” throughout. For the same compound, the call in test [2], in test [4] and in [7] was inactive.
As to `COCC(=O)O[C@]1(CCN(C)CCCc2nc3ccccc3[nH]2)CCc2cc(F)ccc2[C@@H]1C(C)C`, the result in test [2], in test [4], in [13] and in test [7] was inactive. Further, the Potency entry in [3], in test [5], in [6], in [8], in test [9] and in test [11] was “inactive” throughout. For the same compound, the figures for the Potency in [10] and in test [12] were 49 nM (active) and 10.6 µM (active), respectively.
